# Rows were chosen to be rich in hits. Some 4.9% of all compounds tested hit in one or more screens of this group.
# NALP3 yeast inh – blocks the NALP3 inflammasome reconstituted in yeast; Yeast reconstituted NLRP3/ASC/caspase-1, beta-gal luminescence, 24 h; inhibition, % at 10 µM; 330,000 compounds, 0.39% hits; AID 2825;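 active means inhibition of 50% or more; inactive means inhibition below 50%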;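 further: plate controls were induced DMSO wells for no effect and uninduced yeast grown without galactose for full effect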
# tim10-1 inh – inhibits growth of tim10-1 mutant yeast | S. cerevisiae tim10-1 ts strain growth, BacTiter-Glo, 24 h | inhibition, % at 20 µM | 330,000 compounds, 2.2% hits | AID 463190;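 active means inhibition of at least 40%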;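 further: mutant grown at 25 °C; 0% = DMSO wells with yeast and 100% = wells holding no yeast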
# NALP1 inh – blocks the NALP1 inflammasome reconstituted in yeast; S. cerevisiae NALP1/ASC/caspase-1 growth, X-gal OD620, 72 h; inhibition, % at 10 µM; 280,000 compounds, 0.61% hits; AID 2071; in the data active means inhibition mostly above about 24%, no sharp cut-off; inactive means mostly below about 32%
# SKKanGAS inh – SKKanGAS growth inhibition | 300,000 compounds, 1.3% hits | S. pyogenes SKKanGAS, kanamycin growth, BacTiter-Glo, 6 h | inhibition, % at 7.5 µM;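 active means mean replicate score, as percent of positive control median, at least 50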;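 further: strain carries kanamycin resistance gene driven by streptokinase promoter and grows in 40 µg/ml kanamycin; loss of luminescence reflects streptokinase promoter inhibition or plain growth inhibition; 0% = median of DMSO wells and 100% = positive control at its reference dose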
# TIM10 inh – growth inhibitors of TIM10 yeast strain | S. cerevisiae TIM10 strain growth, BacTiter-Glo luminescence, 24 h | inhibition, % at 10 µM | 330,000 compounds, 1.4% hits | AID 463195;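 active means inhibition of 40% or more at the single tested concentration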;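 further: wild-type TIM10 isogenic control strain grown at permissive 25 °C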
# tim23-1 inh – inhibits growth of tim23-1 mutant yeast | S. cerevisiae tim23-1 growth, BacTiter-Glo luminescence, 24 h | inhibition, % at 20 µM | 330,000 compounds, 1.3% hits | AID 463212;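 active means growth inhibition of the mutant yeast at or above 50%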;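 further: temperature-sensitive mutant grown at 25 °C; plate controls were DMSO-treated mutant yeast for no effect and medium wells lacking yeast for full effect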
# tim23-1 conf – confirmation of tim23-1 mutant yeast growth inhibitors; shares compounds with tim23-1 inh; S. cerevisiae tim23-1 growth, BacTiter-Glo luminescence, 24 h; inhibition, % at 20 µM; 4,400 compounds, 83% hits; AID 463218;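 active means inhibition above about 39% in either of two replicate wells at 20 µM, limit read from the data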;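 further: temperature-sensitive tim23-1 mutant grown at 25 °C; 0% = DMSO wells with yeast and 100% = medium wells without yeast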
# * = called active by the depositor; nt = no result shown.
SMILES,NALP3 yeast inh,tim10-1 inh,NALP1 inh,SKKanGAS inh,TIM10 inh,tim23-1 inh,tim23-1 conf
CNC(=O)C(=O)NCC1OCCCN1S(=O)(=O)c1ccc(F)cc1C (configuration not stated),4,-5,6,5,-1,0,nt
CC(C)c1nc2c(c(=O)c3ccccc3n2C)c(=O)n1CCc1ccccc1,42,23,16,22,38,59*,38
COc1cc2c(cc1OC)C1(C)N(CC2)C(C(C)=O)=NN1c1ccc(Cl)cc1 (configuration not stated),17,20,15,-7,8,28,nt
Cc1nn(CC(=O)Nc2ccc3c(c2)OCCO3)c(C)c1[N+](=O)[O-],-3,-22,nt,nt,-6,-2,nt
CCN(CC)C(=O)CSc1nnc(SC(C)C(=O)NC2CC2)s1 (configuration not stated),9,-12,nt,nt,8,2,nt
COC(=O)c1ccc(Nc2cc(C)nc(-c3ccccc3O)n2)cc1,4,18,0,-2,2,4,nt
N#C/C(=C\c1ccccc1)C(=O)Nc1cccnc1,-2,21,-4,39,14,50*,50*
O=C(COC(=O)C(CO)NS(=O)(=O)c1ccc(Br)cc1)Nc1ccc2c(c1)OCCO2 (configuration not stated),2,2,nt,nt,3,-8,nt
O=C(Nc1ccc2nc(-c3ccc(Br)o3)[nH]c2c1)c1cccs1,40,18,3,12,38,73*,72*
CCN1C(=O)c2cccc3c(S(=O)(=O)N(C(=O)c4ccncc4)c4ccc(OC)cc4)ccc1c23,3,24,18,9,9,52*,30
O=C(NC1CCCN(Cc2ccc(Cl)cc2)C1)c1c(F)ccc(F)c1F (configuration not stated),15,19,0,0,6,20,nt
CC1(C(=O)OCC(=O)Nc2ccc(S(=O)(=O)N3CCOCC3)cc2)CC1(Cl)Cl (configuration not stated),6,3,nt,nt,-7,5,nt
Clc1ccc(OCc2nnc3n2CCCCC3)c(Cl)c1,1,11,0,4,10,7,nt
COC(=O)c1ccc(-n2c(C)cc(C(=O)CCl)c2C)cc1,-73,7,0,-50,33,52*,30
Cn1cc(C(=O)c2ccc(Cl)cc2)cc1-c1nc2ccccc2n1C,19,23,0,6,3,64*,48*
C(=N\Nc1nc(-c2cccnc2)nc2ccccc12)/c1ccccc1,27,17,-12,10,10,27,nt
COc1ccccc1/C=C1\C(=O)Nc2ccccc21,37,31,-2,-5,35,62*,46*
CN(C)CCCNC(=O)C[C@H]1C[C@H](C(=O)N2CCOCC2)[C@@]2(C)c3[nH]c4ccc(Cl)cc4c3CCN2C1=O,nt,13,nt,nt,-10,30,nt
CCCCN1Cc2ccccc2Oc2cc(Br)ccc2S1(=O)=O,nt,22,nt,nt,-8,51*,23
CCOC(=O)C1CCCN(C(=S)Nc2ccc(Nc3ccccc3)cc2)C1 (configuration not stated),8,38,-18,-9,20,52*,41*
O=C(COC(=O)c1nc(Cl)c(Cl)c(Cl)c1Cl)NCc1ccccc1,-15,36,nt,nt,31,59*,58*
Cc1ccc(CSC2=Nc3ccccc3C3=NC(=O)CN23)cc1,19,-35,-16,22,14,36,nt
Cn1cccc1-c1nc2ccc(NC(=O)c3cccs3)cc2[nH]1,11,1,-1,0,24,56*,48*
C[C@]12c3[nH]c4ccc(Cl)cc4c3CCN1C(=O)[C@@H](CC(=O)NCCN1CCOCC1)C[C@@H]2C(=O)N1CCCCC1,nt,-1,nt,nt,-6,12,nt
CCOC(=O)Nc1nc(-c2ccccc2)c(C(=O)c2ccc(Cl)cc2)s1,23,34,15,36,34,53*,59*
SMILES,NALP3 yeast inh,tim10-1 inh,NALP1 inh,SKKanGAS inh,TIM10 inh,tim23-1 inh,tim23-1 conf
CCCCOc1ccc(Cc2cnc(N)nc2N)cc1,19,-21,nt,-1,-1,18,nt
Cc1cc(OCC(=O)Nc2cnn(CCCC(=O)O)c2)ccc1Cl,-6,-9,2,2,-11,-3,nt
O=C1C=C(c2ccc3cc[nH]c3c2)C[C@@H](c2ccc3c(c2)OCO3)C1,23,21,nt,nt,23,55*,47*
CCCCCCC1C(C#N)=C(N)OC2=C1C(=O)CC(C)(C)C2 (configuration not stated),12,14,16,-4,-15,3,nt
CC1CCc2c(sc3[nH]c(=S)n(C)c(=O)c23)C1 (configuration not stated),28,3,-6,12,-5,12,nt
CCOc1ccc(C(C)=O)cc1COc1ccc(C)nc1[N+](=O)[O-],23,-11,6,-6,15,9,nt
CC(Oc1ccc2c3c(c(=O)oc2c1)CCC3)C(=O)NCc1cccnc1 (configuration not stated),7,-5,13,-7,4,-6,nt
COc1ccccc1-c1sc2ccccc2c1-c1ccc(OCCN2CCCCC2)cc1,nt,13,nt,nt,-112,52*,37
CCCC(=O)NC(c1ccc(C(C)C)cc1)c1ccc2cccnc2c1O (configuration not stated),23,-17,-23,84*,-23,57*,63*
O=C(Nc1cccc(F)c1)C1CCCCC1,8,-6,nt,nt,11,23,nt
CC(=O)NCCC(=O)Nc1nc2ccc(Oc3ccccc3)cc2s1,5,4,23,3,18,27,nt
CCCCn1c(C23CC4CC(CC(C4)C2)C3)n[nH]c1=S,48,33,-2,20,36,53*,50*
O=C(COc1c(Br)cc(Br)c2cccnc12)N1CCc2ccccc2C1,18,36,4,28,12,51*,51*
CNC(=O)C(=O)Nc1ccc2c(c1)N(S(=O)(=O)c1cccs1)CCC2,5,25,nt,-6,22,30,nt
Oc1ccc(Br)cc1C=Nc1ccc2c3c(cccc13)CC2,13,21,1,-23,21,64*,60*
CS(=O)(=O)N1c2ccccc2[C@]2([C@@]34C[C@H]5C(=O)N[C@@H](Cc6ccccc6)C(=O)N5[C@@H]3N(S(C)(=O)=O)c3ccccc34)C[C@H]3C(=O)N[C@@H](Cc4ccccc4)C(=O)N3[C@H]12,-18,4,nt,0,7,9,nt
Cc1c(NC(=O)c2cccc(F)c2)c(=O)n(-c2ccccc2)n1C,10,-5,21,7,7,6,nt
CCN(CCCNC(=O)CCc1nc(-c2ccc(C)cc2)no1)c1cccc(C)c1,21,31,-10,1,29,52*,43*
CCOc1cc(/C=C(\C#N)C(=O)Nc2ccc(S(N)(=O)=O)cc2)ccc1OCCN1CCOCC1,8,4,8,34,6,3,nt
COCC(=O)N/N=C\c1ccccc1OC/C=C/c1ccccc1,9,25,18,-2,19,51*,39*
Oc1ccc(-c2nccc(-c3cccs3)n2)cc1,15,8,5,-10,20,57*,58*
O=C(Nc1ccccc1Cl)c1cccc(NC(=O)c2cccs2)c1,30,17,-16,3,14,59*,63*
